Most compounds without a hit are left out; they make up all but 5.2% or so of the library.
Vif imaging – HIV Vif inhibition; HEK293T cells, Vif self-association by quenched fluorescence, imaging, 24 h; inhibition, % at 7.49 µM; 0.35% of 340,000 active; AID 602346; in the data active = inhibition above about 50%, passing the limit was not always enough
SMARCA2 act – activators of SMARCA2 function | MG213 cells, MMTV-luciferase reporter, dexamethasone, overnight | activation, % at 9.1 µM | 1% of 370,000 active | AID 652017; in the data active = activation above about 7.8%;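 also: 0% = vehicle wells and 100% = reference activator wells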
SKN-1 inh – C. elegans SKN-1 inhibition; AID 624304; C. elegans VP596 Pgst-4::GFP/RFP ratio, acrylamide-induced, 24 h; 0.49% of 360,000 active; inhibition, % at 21.8 µM;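 active = interference check ratio from 0.5 to 1.5 plus GFP to RFP signal ratio inhibition reaching or exceeding a fixed threshold, cut at about 30% in these data, passing the limit was not always enough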
NadD block – inhibitors of Staphylococcus aureus NadD; AID 602399; purified NadD enzyme, colorimetric absorbance read-out; inhibition, % at 20 µM; 0.78% of 360,000 active; in the data active = inhibition above about 26%
GRIN3A LBD mod – modulators (binders) of human NR3A ligand-binding domain. NR3A LBD differential scanning fluorimetry, Tm shift; 0% = protein alone, 100% = glycine-bound protein. Tm shift relative to glycine control, % at 25 µM. 2.5% of 340,000 active;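 active = melting temperature shift of at least 10% of the positive control shift, at one fixed dose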
esBAF inh – SWI/SNF esBAF complex inhibition; mouse ES cells, Bmi1-luciferase knock-in reporter, 24 h; 100% = twice the neutral-well signal; reporter increase, % at 12.5 µM; 2% of 350,000 active; AID 602393; in the data active = activation above about 40%;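 also: 0% = median of the plate's neutral control wells and 100% = double that signal; a rise in the Bmi1 reporter signal indicates esBAF inhibition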
NadD conf – NadD (S. aureus) inhibition, single concentration confirmation. shares compounds with NadD block. purified S. aureus NadD, colorimetric enzyme assay. inhibition, % at 20 µM. 13% of 2,000 active. AID 624309; in the data active = inhibition mostly above about 42%, no sharp cut-off; inactive = mostly below about 42%
An asterisk follows results filed as active.

Cc1cc(C)c2sc(NNC(=O)c3ccc(S(=O)(=O)N4CCc5ccccc5C4)cc3)nc2c1 was read as Vif imaging -8.3, SMARCA2 act -2.5, SKN-1 inh 2.5, NadD block 63.7*, GRIN3A LBD mod 3.9, esBAF inh -44.5 and NadD conf 55.6*.
`CCN(CC)C(=S)Sc1c(-c2ccccc2)c2cc(Cl)ccc2[nH]c1=O` gave Vif imaging 8.0, SMARCA2 act 0.6, SKN-1 inh 35.1*, NadD block 39.1*, GRIN3A LBD mod -5.8 and NadD conf 0.5.
CC(=O)Nc1ccc(C(=O)N/N=C/c2ccccc2OCc2ccccc2)cc1 was read as Vif imaging 6.8, SMARCA2 act 1.9, SKN-1 inh -2.4, NadD block -2.1, GRIN3A LBD mod -2.9 and esBAF inh 7.0.
Screening C[C@H](O)C#Cc1ccc2c(c1)O[C@H](CN(C)C(=O)CC1CC1)[C@@H](C)CN([C@H](C)CO)S2(=O)=O returned esBAF inh -0.6.
O=C(Nc1cccc(S(=O)(=O)NC2=NCCCCC2)c1)c1cc(-c2ccc(Cl)cc2)nc2ccccc12 was read as Vif imaging -6.0, SMARCA2 act -3.6, SKN-1 inh 9.8, NadD block 26.1*, GRIN3A LBD mod -2.2 and NadD conf 32.1.
Screening C[C@@H]1CN([C@@H](C)CO)C(=O)c2cccc(NC(=O)Nc3ccc(C(F)(F)F)cc3)c2O[C@H]1CN(C)C(=O)Nc1ccc(C(F)(F)F)cc1 returned esBAF inh 5.8.
O=[N+]([O-])c1ccc(C(=S)N2CCCC2)cc1 was read as Vif imaging 2.8, SMARCA2 act -1.9, SKN-1 inh 0.4, NadD block 1.4, GRIN3A LBD mod 2.4 and esBAF inh 4.1.
Screening COc1cc(OC)cc(-c2c(-c3cccs3)c3cc(-c4ccn[nH]4)ccc3n2C)c1 returned Vif imaging 1.0, SMARCA2 act 1.5, SKN-1 inh -5.7, NadD block 37.7*, GRIN3A LBD mod -10.1, esBAF inh 16.3 and NadD conf 19.5.
Cc1cc(C)nc(NC(=NCCc2c[nH]c3ccccc23)NC(=O)Nc2ccc(Cl)c(Cl)c2)n1 was read as Vif imaging -1.8, SMARCA2 act -3.1, SKN-1 inh -0.5, NadD block 38.4*, GRIN3A LBD mod 27.4* and NadD conf 3.2.
O=C(Nc1ccccc1C(=O)N/N=C/c1ccc(F)cc1)c1ccccc1Br was read as SMARCA2 act 0.8, SKN-1 inh -2.8, NadD block 5.5, GRIN3A LBD mod 1.0 and esBAF inh 8.1.
Screening O=C(NCC1CCCN1S(=O)(=O)c1cccs1)C(=O)Nc1ccccc1 (centres undefined) returned Vif imaging -7.9, SMARCA2 act 1.5, SKN-1 inh -7.5, NadD block -2.7, GRIN3A LBD mod -1.1 and esBAF inh 20.5.
Screening CCOC(=O)c1c(C)[nH]c(C(=O)N/N=C/c2ccc(OC)c(OC)c2)c1C returned Vif imaging -6.2, SMARCA2 act 0.2, SKN-1 inh 8.8, NadD block 5.6, GRIN3A LBD mod -1.1 and esBAF inh -14.5.
For Cc1noc(C)c1S(=O)(=O)N(C)C[C@@H]1Oc2ccc(NS(=O)(=O)c3ccccc3)cc2C(=O)N([C@@H](C)CO)C[C@@H]1C the results were esBAF inh 6.9.
Screening CC1=C(C(=O)Nc2ccccn2)C(c2ccc(Cl)cc2Cl)NC(=S)N1 (centres undefined) returned Vif imaging 9.5, SMARCA2 act 2.0, SKN-1 inh 3.6, NadD block 2.8 and GRIN3A LBD mod -0.1.
`C[C@]12C=CC(=O)C=C1CC[C@@H]1C2=CC[C@]2(C)[C@@H](C(=O)CN3CCN(c4cc(N5CCCC5)nc(N5CCCC5)n4)CC3)CC[C@@H]12` gave Vif imaging -2.0, SMARCA2 act -1.7, SKN-1 inh 3.4, NadD block 32.9*, GRIN3A LBD mod -4.2, esBAF inh 1.8 and NadD conf -0.1.
CCOc1ccc2nc(NC(=O)c3ccccn3)sc2c1 was read as Vif imaging -4.6, SMARCA2 act -5.7, SKN-1 inh 21.7, NadD block -3.2, GRIN3A LBD mod -8.9 and esBAF inh -65.3.

Compound activity deposited in PubChem by several laboratories.
